This note sets out measurements from PubChem BioAssay (NCATS).

In assay [1] the target is Cytochrome P450 3A7 (Homo sapiens) (UniProt P24462). The experiment in a line: Cytochrome P450 family 3 subfamily A member 7 (CYP3A7) small molecule antagonists: luciferase biochemical qHTS assay (AID 1963596). Further: on the % scale 0 is the no-effect control and ±100 the full control effect; nearly all actives have a fitted effect of over 40% in size. The procedure, abridged: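 Luminescence from luciferin released by CYP3A7 from a proluciferin substrate, read 20 min after detection reagent. Compound and enzyme-substrate mix sat 10 min before NADPH regeneration solution; reaction ran 1 h at room temperature.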
A general note: In qHTS, concentration-response curves come from the screen itself.

Assay [2] is described as follows: Viability qHTS for spleen associated tyrosine kinase inhibitor (SYKi) naive MV4-11 cells (AID 1963823). Further: nearly all actives have a fitted effect of over 40% in size. Further: potency means the concentration at half of the fitted maximal effect. The method in brief:
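Compounds were dispensed acoustically onto plates, MV4-11 cells (SYKi-naive) added at 500 per well, and plates incubated 72 hr at 37 C. CellTiter-Glo was added and luminescence measured after 10 min.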

A short description of assay [3]: Viability qHTS for spleen associated tyrosine kinase inhibitor (SYKi) drug resistant MV4-11 cells (AID 1963824). Further: nearly all actives have a fitted effect of over 35% in size. Further: potency means the concentration at half of the fitted maximal effect. The method in brief: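 SYK-inhibitor-resistant MV4-11 AML cells were seeded at 500 per well onto compound and cultured 72 hours (37 °C, 5% CO2). CellTiter-Glo was then added, and after 10 min at room temperature, luminescence gave viability.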
A short description of assay [4]: Cellular viability qHTS for adrenocortical cancer (ACC) cell line SW-13 (AID 1963989). Further: nearly all actives have a fitted effect of over 65% in size. Further: potency means the concentration at half of the fitted maximal effect.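 On activity (max response): cells grown in serum-free medium with ITS supplement; on the % scale 0 is the no-effect control and ±100 the full control effect.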 The conditions noted are these: SW-13 ACC cells viability, CellTiter-Glo, 48 h; activity (max response): hits give low values. The procedure, abridged: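 Luminescent ATP read-out (CellTiter-Glo, 20 min at room temperature) measured metabolically competent SW-13 cells after 48 h compound treatment. Final concentrations spanned up to 46 uM; bortezomib served as positive control.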

Assay [5] in a line: Cellular viability qHTS for adrenocortical cancer (ACC) cell line NCI-H295R (AID 1963990).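 Further: 0% = DMSO only wells and -100% = full killing with cytotoxic reference compound; nearly all actives have a fitted effect of over 60% in size.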 The procedure, abridged:
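IC50 and maximal efficacy derive from four-parameter logistic modelling of titration curves, with reads scaled between DMSO-only wells (0%) and doxorubicin hydrochloride (100% inhibition). Compounds spanned up to 46 uM over 48 h.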

Several values for one entry are separate records, joined by “and”; a condition that tells them apart may be missing. Identical values can stand only once. Inconclusive results are not listed. Unmarked numbers belong to inactive results. Activity calls are given as the source filed them. The call rests on the fitted dose curve; in most records, active means well fitted curve in the direction sought with a large enough effect; inconclusive means small, poorly fitted or top-dose-only effect, or another doubt; inactive means no such curve, though single readings can be large; an effect the other way counts as inactive or inconclusive.

Cytochrome P450 3A7 (Homo sapiens), sequence (P24462 whole entry, looked up): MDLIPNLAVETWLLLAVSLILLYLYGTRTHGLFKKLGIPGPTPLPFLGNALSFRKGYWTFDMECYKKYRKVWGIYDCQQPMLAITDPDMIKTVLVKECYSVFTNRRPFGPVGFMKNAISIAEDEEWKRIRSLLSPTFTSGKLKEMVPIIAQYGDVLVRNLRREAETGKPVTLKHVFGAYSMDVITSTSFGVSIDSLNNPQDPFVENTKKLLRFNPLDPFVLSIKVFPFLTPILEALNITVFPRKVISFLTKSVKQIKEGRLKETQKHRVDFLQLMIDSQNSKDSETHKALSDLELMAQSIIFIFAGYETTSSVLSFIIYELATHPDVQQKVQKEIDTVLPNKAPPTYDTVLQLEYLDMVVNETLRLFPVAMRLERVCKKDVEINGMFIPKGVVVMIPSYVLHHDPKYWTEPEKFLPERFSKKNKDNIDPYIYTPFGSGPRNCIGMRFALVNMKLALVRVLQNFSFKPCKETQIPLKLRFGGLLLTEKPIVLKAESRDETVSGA

With `CC(=O)N[C@@H](CCC(N)=O)C(=O)O`, the Potency entry in assay [1], in assay [2], in assay [3] and in assay [5] was “inactive” in each case. For the same molecule, the activity (max response) in assay [4] is 11.4%.
With `N[C@@H](CCC(=O)N[C@@H](CS)C(=O)NCC(=O)O)C(=O)O`, the Potency entry in assay [1], in assay [2], in assay [3] and in assay [5] was “inactive” throughout. The activity (max response) in assay [4] was -1.28%.
With `CCCCCCCCCCCCOS(=O)(=O)O`, the Potency entry in assay [1], in assay [2] and in assay [3] was “inactive” in each case. Moreover, the activity (max response) in assay [4] is 4.63%.
Turning to `CCCCCCCCCCCCCC(=O)OC(C)C`, the Potency entry in assay [1], in assay [2], in assay [3] and in assay [5] was “inactive” each time. In assay [4], the activity (max response) is 6.54%.
In the case of `O=C1NCC2(CCN(CCc3ccccc3)CC2)O1`, the Potency entry in assay [1], in assay [2], in assay [3] and in assay [5] was “inactive” throughout. Also, the activity (max response) in assay [4] was 4.78%.
With `O=C1N=C(O)CN1/N=C/c1ccc(-c2ccc([N+](=O)[O-])cc2)o1`, the Potency entry in assay [1], in assay [2] and in assay [3] was “inactive” each time. Further, the activity (max response) in assay [4] was 12.2%.
As for `N[C@@H](COP(=O)(O)O)C(=O)O`, the Potency result in assay [1], in assay [2] and in assay [3] was “inactive” throughout. For the same molecule, in assay [4], the activity (max response) was -3.07%.
Take `O=c1[nH]c(=O)n([C@H]2C[C@H](O)[C@@H](CO)O2)cc1F`: in assay [1], the Potency entry was “inactive”. The Potency in assay [2] was 29.9 nM (active) and 83.3 nM (active); in assay [3], 0.105 µM (active); in assay [4] it was 3.66 µM (active) and 3.55 µM (active).
Regarding `NC[C@H]1O[C@H](O[C@H]2[C@H](O)[C@@H](O[C@H]3O[C@H](CO)[C@@H](O)[C@H](N)[C@H]3O)[C@H](N)C[C@@H]2N)[C@H](N)[C@@H](O)[C@@H]1O`, the Potency entry in assay [1], in assay [2], in assay [3] and in assay [5] was “inactive” in each case. Moreover, the activity (max response) in assay [4] was -3.44%.
For `CCOC(=O)c1cccnc1`, the Potency entry in assay [1], in assay [2], in assay [3] and in assay [5] was “inactive” throughout. For the same molecule, the activity (max response) in assay [4] is 14.3%.
In the case of `CC(O)COc1ccccc1` (stereo not given), the Potency entry in assay [1], in assay [2], in assay [3] and in assay [5] was “inactive” throughout. In addition, in assay [4], the activity (max response) is 5.91%.
On to `Cc1cc(NS(=O)(=O)c2ccc(N)cc2)nc(C)n1`, for which the Potency entry in assay [1], in assay [2], in assay [3] and in assay [5] was “inactive” throughout. The activity (max response) in assay [4] was 9.61%.
`O=C(OCc1ccccc1)c1ccccc1`: the Potency entry in assay [1], in assay [2], in assay [3] and in assay [5] was “inactive” throughout. Further, the activity (max response) in assay [4] was -7.64%.
Regarding `OC[C@@H](O)[C@H](O)[C@H](O)[C@@H](O)CO`, the Potency entry in assay [1] and in assay [5] was “inactive” throughout. Moreover, the Potency is 5.96 µM (active) in assay [2] and 3.35 µM (active) in assay [3]. In assay [4], the activity (max response) was 1.26% and 9.11%.
Consider `C[N+]1(C)CCC(=C(c2ccccc2)c2ccccc2)CC1`, for which the Potency result in assay [1], in assay [2], in assay [3] and in assay [5] was “inactive” each time. In assay [4], the activity (max response) was -4.49%.
For `CC(=O)Nc1ccc(S(=O)(=O)Nc2cc(C)on2)cc1`, the Potency result in assay [1], in assay [2], in assay [3] and in assay [5] was “inactive” each time. Further, the activity (max response) in assay [4] is 11.6%.
Turning to `O=C1CC[C@H](C(=O)N2CCCCC2)N1`, the Potency result in assay [1], in assay [2], in assay [3] and in assay [5] was “inactive” each time. Moreover, the activity (max response) in assay [4] was -2.75%.
For the molecule `O=C(O)Cc1ccc(-c2ccccc2)cc1`, the Potency result in assay [1], in assay [2], in assay [3] and in assay [5] was “inactive” throughout. In addition, the activity (max response) in assay [4] is 3.26%.
With `O=C(Cn1ccnc1[N+](=O)[O-])NCCO`, the Potency entry in assay [1], in assay [2] and in assay [3] was “inactive” throughout. The activity (max response) in assay [4] is 10.4%.
On to `CCC(=O)c1ccc(O)cc1`, for which the Potency result in assay [1], in assay [2] and in assay [5] was “inactive” in each case. Moreover, in assay [3], the Potency was 7.5 µM (active). Moreover, the activity (max response) in assay [4] was 5.38%.
For the molecule `CC(C)[C@@H]1CC[C@@H](C)CC1=O`, the Potency result in assay [1], in assay [2], in assay [3] and in assay [5] was “inactive” each time. The activity (max response) in assay [4] is 11.9%.
Regarding `NCCc1ccn[nH]1`, the Potency entry in assay [1], in assay [2], in assay [3] and in assay [5] was “inactive” each time. For the same molecule, in assay [4], the activity (max response) was 3.59%.
For the molecule `CCN[C@@H]1C[C@H](N)[C@@H](OC2OC(CN)=CCC2N)[C@H](O)[C@H]1O[C@H]1OC[C@](C)(O)[C@H](NC)[C@H]1O` (stereo not given in full), in assay [1], the activity change, negative = inhibition was 12% [at 0.91 µM]. Moreover, the viability (% of control) in assay [2] was 111% [at 0.588 µM]. Further, the viability, % of control in assay [3] is 115% [at 0.588 µM]. Besides, the activity (max response) in assay [4] was -2.24%. For the same molecule, the activity change, negative = viability loss in assay [5] is -3.31% [at 0.587 µM].
As to `CCN1CCN(C(=O)N[C@@H](C(=O)N[C@@H]2C(=O)N3[C@@H]2SC(C)(C)[C@H]3C(=O)O)c2ccccc2)C(=O)C1=O`, the Potency result in assay [1], in assay [2], in assay [3] and in assay [5] was “inactive” throughout. The activity (max response) in assay [4] was 12.1%.
For the molecule `CC(C)C(=O)c1c(C(C)C)nn2ccccc12`, the Potency result in assay [1], in assay [2], in assay [3] and in assay [5] was “inactive” each time. Also, the activity (max response) in assay [4] was 11.5%.
In the case of `C[C@@H](O)[C@H]1C(=O)N2C(C(=O)O)=C([C@H]3CCCO3)S[C@H]12`, the Potency entry in assay [1], in assay [2], in assay [3] and in assay [5] was “inactive” throughout. Moreover, the activity (max response) in assay [4] is 12.4%.
Consider `COC(=O)CCc1ccc(OCC(O)CNC(C)C)cc1` (stereo not given), for which the Potency entry in assay [1], in assay [2], in assay [3] and in assay [5] was “inactive” each time. In addition, the activity (max response) in assay [4] is -6.6%.
`CCCNC(C)C(=O)Nc1ccccc1C` (stereo not given): the Potency result in assay [1], in assay [2], in assay [3] and in assay [5] was “inactive” each time. For the same molecule, the activity (max response) in assay [4] is 8.91%.
